From the supplement of paper PMC3334620
The full ranking holds about 33,000 sequences; the median of “E-score (-0.5 to 0.5)” is about -0.056, and the highest 2% start at about 0.38. The sample holds the highest values, similar sequences and a random draw of the others, so the mix is not that of the screen.

These sequences were tested against Stb4 (UniProt P50104) (assay: PBM E-score (8-mer binding enrichment) (E-score (-0.5 to 0.5)); higher = stronger / more preferred TF binding). Details: protein concentration: 200 nM; construct: GST-DNA-binding domain.
Method in brief: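 Universal all-10-mer Agilent arrays, fresh or stripped once, were converted to double-stranded form by primer extension. GST-tagged yeast transcription factors from PURExpress in vitro transcription/translation, full-length or DNA-binding domain only, were applied at about 100-200 nM and detected with fluorescent anti-GST. After masliner normalisation, the Universal PBM Analysis Suite scored each ungapped eight-base word together with its reverse complement by E-score.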

UniProt P50104, sequence (P50104 whole entry, the tested form may be a part): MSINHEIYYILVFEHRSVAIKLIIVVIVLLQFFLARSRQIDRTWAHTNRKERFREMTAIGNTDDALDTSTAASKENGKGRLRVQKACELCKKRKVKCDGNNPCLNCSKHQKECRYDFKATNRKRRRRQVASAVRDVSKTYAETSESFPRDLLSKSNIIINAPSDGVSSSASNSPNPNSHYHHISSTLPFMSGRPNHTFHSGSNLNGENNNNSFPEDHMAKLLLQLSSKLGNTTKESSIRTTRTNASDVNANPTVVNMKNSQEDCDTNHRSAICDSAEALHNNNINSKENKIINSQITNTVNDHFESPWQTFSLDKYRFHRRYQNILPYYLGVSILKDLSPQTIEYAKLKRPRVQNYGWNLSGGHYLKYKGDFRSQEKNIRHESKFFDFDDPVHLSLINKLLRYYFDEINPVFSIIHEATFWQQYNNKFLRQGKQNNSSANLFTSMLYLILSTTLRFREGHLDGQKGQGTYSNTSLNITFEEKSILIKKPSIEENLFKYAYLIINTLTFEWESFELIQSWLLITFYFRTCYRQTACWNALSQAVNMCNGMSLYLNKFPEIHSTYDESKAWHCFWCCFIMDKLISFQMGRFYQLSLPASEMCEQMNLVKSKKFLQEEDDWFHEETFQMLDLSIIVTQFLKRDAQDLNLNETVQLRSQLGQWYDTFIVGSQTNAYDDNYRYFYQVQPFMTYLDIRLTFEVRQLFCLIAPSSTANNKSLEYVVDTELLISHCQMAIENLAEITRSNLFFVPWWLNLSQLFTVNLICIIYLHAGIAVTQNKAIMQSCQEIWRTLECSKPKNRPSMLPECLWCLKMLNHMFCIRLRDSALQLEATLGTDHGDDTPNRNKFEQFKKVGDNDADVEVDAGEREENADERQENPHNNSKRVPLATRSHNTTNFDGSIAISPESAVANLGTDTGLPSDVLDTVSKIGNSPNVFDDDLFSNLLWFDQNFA

| Sequence | PBM E-score |
| --- | --- |
| CGCCCGAA | 0.293 |
| CGCGGAAG | 0.357 |
| AAATGGGG | -0.344 |
| ATCCGACG | 0.452 |
| CCTATTGC | -0.0913 |
| CTACTTGC | 0.104 |
| CCGACTAA | 0.29 |
| AACTCGGG | 0.383 |
| ACCCGACT | 0.33 |
| AGCCAAGA | -0.22 |
| ACTCTAGG | -0.212 |
| GCTTTCAA | -0.0547 |
| CACGGCAG | 0.137 |
| CATCCGAG | 0.481 |
| CCCGGGTC | 0.32 |
| ACCATACC | 0.044 |
| ATCCTCGC | -0.0124 |
| TGAGCTAA | -0.15 |
| CATCGGGA | 0.331 |
| AGCCGGGC | 0.166 |
| CGCCGAGA | 0.361 |
| AGCCCGTC | -0.0989 |
| CGCTTCCG | 0.402 |
| AATGCCGT | 0.277 |
| CGGATCTA | 0.391 |
| ATCCGGGC | 0.405 |

| Sequence | PBM E-score |
| --- | --- |
| CAGAGAAG | -0.0211 |
| CTGAACCA | -0.197 |
| CACCGAGA | 0.222 |
| AAAGCCGA | 0.322 |
| AGTCGGGA | 0.362 |
| ACTTCGAA | -0.167 |
| CCGACCCG | 0.407 |
| TGCGGAAA | 0.299 |
| GCATCGGA | 0.359 |
| GTTCTGAA | -0.216 |
| CGGAAAAG | 0.373 |
| GTAGTTCA | 0.0756 |
| GCGAGAAA | -0.00939 |
| AGTTCGTA | 0.0255 |
| CACACCCG | 0.3 |
| CTCAGATC | -0.103 |
| CTTTCGGA | 0.432 |
| ACATTGGA | -0.177 |
| GCTTTCAC | -0.148 |
| GACTCGGC | 0.327 |
| ACTATCCG | 0.45 |
| GAGTGATC | -0.021 |
| GCAAGTAA | -0.0627 |
| TTAGACAA | -0.0136 |
| AGATCAGC | 0.0618 |
| TGCGAGAA | -0.132 |

| Sequence | PBM E-score |
| --- | --- |
| TCGAGCCA | -0.204 |
| ATCACAAA | -0.149 |
| TACCGAGA | 0.431 |
| CTATTCAG | -0.288 |
| AAGCTTGC | -0.209 |
| ATTCGGAC | 0.373 |
| AGGTTGGC | -0.205 |
| AACCGAGT | 0.305 |
| ACTACCCG | 0.401 |
| CCGGTATA | 0.214 |
| TCGGATCA | 0.46 |
| CTCGAGAG | -0.201 |
| ACTCGGTA | 0.322 |
| GCCTAGAC | -0.139 |
| AGCTAAAA | -0.0535 |
| GGGAATAA | 0.233 |
| CACCGGAC | 0.215 |
| ATTACCCC | 0.133 |
| TCCAGTAA | -0.176 |
| ATTCCGTG | 0.363 |
| TCTTCGCA | -0.0992 |
| GTATCATA | -0.0852 |
| CCCCCGAA | 0.297 |
| GACGTTGC | -0.00479 |
| TATTCGGA | 0.426 |
| ACTACCCC | -0.0517 |

| Sequence | PBM E-score |
| --- | --- |
| TCGGCACA | 0.441 |
| AGCCGAGG | 0.437 |
| CCATCACA | -0.197 |
| AGTCCCGA | 0.389 |
| CCCCGACG | 0.277 |
| GAGGAATC | -0.07 |
| AACCGGAG | 0.23 |
| ACGAAGTC | -0.264 |
| GCGGCAAA | 0.182 |
| ACGAAATC | -0.0845 |
| ATTAGCCG | 0.4 |
| CTCGGCCA | 0.251 |
| GACAGATC | 0.0617 |
| ATGCCAAG | -0.177 |
| ATAAGTAG | -0.157 |
| AGAGACCC | -0.0488 |
| CTCCGACA | 0.227 |
| AACGGGTC | 0.156 |
| GTCCTCCA | -0.138 |
| CAATCCGA | 0.403 |
| AATCCCGA | 0.431 |
| GTCATTTA | -0.171 |
| AGCGGAAC | 0.316 |
